Laboratory results: PubChem BioAssay (NCATS)
Results filed as inconclusive are left out. Active and inactive are the calls of the source. Calls follow the shape of the dose curve; as a rule, active = well fitted curve in the direction sought with a large enough effect; inconclusive = small, poorly fitted or top-dose-only effect, or another doubt; inactive = no such curve, though single readings can be large; an effect the other way counts as inactive or inconclusive.

Experiments:
[1] = Cell Viability - SH-SY5Y (AID 544); settings: SH-SY5Y neuroblastoma cell viability; viability change, negative = cytotoxic: at 92.2 µM (top of the series);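 also: cells exposed to compound for 40 hours; nearly all actives have a fitted effect of over 55% in size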
How it was run: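 SH-SY5Y human neuroblastoma cells (1500/well) incubated 5 h, then compound-treated 40 h at 37 °C in complete medium. Viability read as intracellular ATP by CellTiter-Glo luminescence after 20 min; AC50 from Hill-equation fits of qHTS concentration-response.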

[2] = Cell Viability - Renal Proximal Tubule (AID 545);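 also: cells exposed to compound for 40 hours; nearly all actives have a fitted effect of over 40% in size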
How it was run: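 Luminescent ATP signal (CellTiter-Glo) served as the viability read-out after 40 hr compound exposure of freshly isolated rat proximal tubule cells at 37 °C. Concentration-dependent ATP loss was fitted with the Hill equation to give AC50.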

[3] = Cell Viability - Mesenchymal (AID 546);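 also: cells exposed to compound for 40 hours before reading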
How it was run: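 Normal human renal glomerulus-derived kidney mesenchymal cells, 1000 per well in complete medium, were treated with compounds for 40 hr at 37 °C. Viability was read as intracellular ATP by CellTiter-Glo luminescence; AC50 values came from Hill-equation fits of qHTS concentration-response data.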

[4] = Cellular Toxicity (caspase-3) HepG2 (AID 654);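 also: cells exposed to compound for 16 hours before reading; 0% = DMSO alone and 100% = caspase signal from 100 µM tamoxifen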
How it was run: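 HepG2 cells (1500/well) were treated 16 h at 37 °C in complete medium, then caspase 3/7 activity was read by Caspase-Glo luminescence. Data were normalized to DMSO and 100 uM tamoxifen; AC50 came from Hill-equation fits of qHTS concentration-response.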

[5] = Cellular Toxicity (caspase-3) Jurkat (AID 655); settings: Jurkat caspase-3 activation, luminescence; caspase-3 activation: at 92.2 µM (top of the series), DMSO = 0%, tamoxifen = 100%;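 also: cells exposed to compound for 16 h at 37 °C before reading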
How it was run: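 5000 Jurkat cells/well; compound 16 hr, 37 °C; Caspase-Glo 3/7 added, 20 min RT; luminescence read. Norm: DMSO = 0%, tamoxifen 100 uM = 100%. AC50, Hill model.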

[6] = Cellular Toxicity (caspase-3) HUV-EC-C (AID 656)
How it was run: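 qHTS; HUV-EC-C, 1000 cells/well; 5 hr settle, 16 hr cmpd, 37°C; Caspase-Glo 3/7, 20 min RT; luminescence. Norm: DMSO = 0%, tamoxifen 100 uM = 100%. Hill-fit AC50.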

[7] = Cellular Toxicity (caspase-3) SHSY5Y (AID 657)
How it was run: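 qHTS, SH-SY5Y, 1500 cells/well, 5 h pre-incubation 37 °C; compound 16 h 37 °C; Caspase-Glo 3/7 1 h RT; luminescence. Norm.: DMSO = 0, 10 uM staurosporine = 100%. Hill fit → AC50.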

[8] = Cellular Toxicity (caspase-3) MRC-5 (AID 659);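 also: 0% = DMSO basal and 100% = 10 µM staurosporine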
How it was run: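 Luminescence from caspase-cleaved aminoluciferin substrate (Caspase-Glo 3/7, 1 hr RT) reports caspase 3/7 activity in MRC-5 lung fibroblasts after 16 hr compound exposure. Normalized to DMSO basal and 10 uM staurosporine as 100%; AC50 from Hill fits.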

[9] = Cellular Toxicity (caspase-3) Mesangial (AID 660); settings: mesangial cells, normalized: DMSO 0%, 100 µM tamoxifen 100%; at 91.7 µM (top of the series);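 also: cells exposed to compound for 16 h before the caspase read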
How it was run: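 Human renal glomerular mesangial cells, 1000/well, 5 h at 37 C before 16 h compound treatment. Caspase-Glo 3/7 luminescence after 20 min; normalized to DMSO and 100 uM tamoxifen, AC50 from Hill fit.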

[10] = Cellular Toxicity (caspase-3) SK-N-SH (AID 661);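 also: 0% = DMSO basal and 100% = 10 µM staurosporine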
How it was run: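 Human SK-N-SH neuroblastoma cells, 1500/well, were exposed to compounds for 16 hours at 37 °C. Caspase-Glo 3/7 luminescence was normalized to DMSO (basal) and 10 uM staurosporine (100%), and AC50 came from a Hill fit.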

[11] = Cellular Toxicity (caspase-3) H-4-II-E (AID 663); settings: H-4-II-E rat hepatoma, scaled: DMSO 0%, 100 µM tamoxifen 100%; at 92.2 µM (top of the series);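 also: cells exposed to compound for 16 hr before readout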
How it was run: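 Luminescence from caspase-cleaved aminoluciferin substrate, read 20 min after reagent addition, reports caspase 3/7 activation in rat H-4-II-E cells after 16 hr compound exposure. Normalized to DMSO (basal) and 100 uM tamoxifen (100%); AC50 from Hill fits.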

[12] = Cellular Toxicity (caspase-3) Hek293 (AID 664); settings: HEK293 caspase-3 activation, DMSO = 0%, 100 µM tamoxifen = 100%; at 92.2 µM (top of the series);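 also: cells exposed to compound for 16 h at 37 °C before readout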
How it was run: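 HEK293 cells in complete medium treated 16 h at 37 °C, then Caspase-Glo 3/7 luminescence read after 20 min at room temperature. Normalized to DMSO and 100 uM tamoxifen; AC50 from Hill fit of concentration-response.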

[13] = Cellular Toxicity (caspase-3) N2a (AID 665);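 also: compound exposure lasted 16 h at 37 °C before readout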
How it was run: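 Mouse N2a neuroblastoma cells, 1500 per well, treated 16 h at 37 °C in complete medium; caspase-3/7 activity by Caspase-Glo luminescence after 1 h. Normalized to DMSO and 10 uM staurosporine; AC50 from Hill fits.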

[14] = Cellular Toxicity (caspase-3) NIH 3T3 (AID 666);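 also: 0% = DMSO basal and 100% = 100 µM tamoxifen stimulation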
How it was run: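 Mouse NIH 3T3 fibroblasts (1000/well) treated 16 h at 37 C; caspase-3/7 activity measured by Caspase-Glo 3/7 luminescence after 20 min. Normalized to DMSO and 100 uM tamoxifen; AC50 from Hill fits.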

[15] = Cellular Toxicity (caspase-3) Renal Proximal Tubule (AID 667); settings: Potency: caspase-3 activation;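 also: cells exposed to compound for 16 hours at 37 °C before detection; 0% = DMSO basal and 100% = 10 µM staurosporine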
How it was run: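 AC50 derived by standard Hill fit of concentration-response data, normalized between DMSO basal and 10 uM staurosporine as 100% stimulation. Cells: primary rat kidney proximal tubule, 16 h treatment at 37 °C.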

[16] = target: Cytochrome P450 3A4 (Homo sapiens) (UniProt P08684); assay: qHTS Assay for Inhibitors and Substrates of Cytochrome P450 3A4 (AID 884); also: % is scaled to controls: 0 for no effect and ±100 for the full control effect; nearly all actives have a fitted effect of over 50% in size
How it was run: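 20 nM human CYP3A4 with 25 uM Luciferin-PPXE (at KM) in 200 mM KPO4, preincubated 10 min with compound; NADPH regeneration started a 60 min RT reaction. Luciferin detected by luminescence, normalized to 57 uM ketoconazole as full inhibition.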

[17] = Cellular Toxicity (caspase-3) BJ (AID 658);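 also: 0% = DMSO basal and 100% = 10 µM staurosporine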
How it was run: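 Luminescent aminoluciferin-substrate cleavage reports caspase 3/7 activity in normal human BJ fibroblasts after 16 hr compound exposure at 37 °C. Normalized to DMSO (basal) and 10 uM staurosporine (100%); AC50 from Hill fit of concentration-response.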

[18] = Cell Viability - LYMP2-001 (AID 921);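 also: cells exposed to compound for 24 h at 37 °C; 0% = DMSO only and full inhibition = tetraoctylammonium bromide control wells; nearly all actives have a fitted effect of over 70% in size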
How it was run: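 Steps: seed 2500 lymphoblastoid cells/well; 5 hr, 37 C; add compound; 24 hr, 37 C; CellTiter-Glo reagent, 30 min room temperature; read luminescence. Concentration-response modeled by Hill equation for AC50.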

[19] = target: Cytochrome P450 3A4 (Homo sapiens) (UniProt P08684); assay: qHTS Assay for Activators of Cytochrome P450 3A4 (AID 885); also: nearly all actives have a fitted effect of over 65% in size
How it was run: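 Signal was normalized against complete inhibition by 57 uM ketoconazole. The reaction used 20nM CYP3A4 with 25uM Luciferin-PPXE, 10-min compound preincubation and a 60-min NADPH-supported step at RT.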

Sequence of Cytochrome P450 3A4 (Homo sapiens) (P08684 whole entry, looked up): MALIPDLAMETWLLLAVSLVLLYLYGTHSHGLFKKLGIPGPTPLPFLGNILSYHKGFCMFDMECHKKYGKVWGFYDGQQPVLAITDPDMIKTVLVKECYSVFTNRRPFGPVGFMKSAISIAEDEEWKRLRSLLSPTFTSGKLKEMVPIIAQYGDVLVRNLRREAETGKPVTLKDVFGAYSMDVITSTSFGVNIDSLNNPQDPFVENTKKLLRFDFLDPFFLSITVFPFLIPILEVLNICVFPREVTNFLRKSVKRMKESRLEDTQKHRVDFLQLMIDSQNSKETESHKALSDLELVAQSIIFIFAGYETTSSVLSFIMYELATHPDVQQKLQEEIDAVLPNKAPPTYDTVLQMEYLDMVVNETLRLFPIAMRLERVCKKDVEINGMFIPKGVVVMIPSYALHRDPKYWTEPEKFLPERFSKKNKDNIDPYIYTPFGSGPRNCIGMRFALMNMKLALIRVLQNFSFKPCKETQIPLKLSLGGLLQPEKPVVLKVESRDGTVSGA

O=C(O)c1ccc(CO)o1
inactive: Potency [1] | Potency [2] | Potency [3] | Potency [4] | caspase-3 activation [5] 1.29% | outcome [6] | outcome [7] | outcome [8] | caspase-3 activation [9] -0.701% | outcome [10] | caspase-3 activation [11] 0.706% | caspase-3 activation [12] -0.635% | outcome [13] | outcome [14] | Potency [15] | Potency [16]

c1ccsc1
inactive: Potency [1] | Potency [2] | Potency [3] | Potency [4] | caspase-3 activation [5] 0.61% | outcome [7] | outcome [17] | outcome [8] | caspase-3 activation [9] -0.223% | outcome [10] | caspase-3 activation [11] 0.78% | caspase-3 activation [12] -0.842% | outcome [13] | outcome [14] | Potency [15] | Potency [16] | Potency [18]

Cc1ccc2ccccc2c1[N+](=O)[O-]
inactive: Potency [1] | Potency [2] | Potency [3] | Potency [4] | caspase-3 activation [5] -0.271% | outcome [6] | outcome [7] | outcome [17] | outcome [8] | caspase-3 activation [9] 0.0968% | outcome [10] | caspase-3 activation [11] -1.44% | caspase-3 activation [12] -2.81% | outcome [13] | outcome [14] | Potency [15] | Potency [18]

Cc1nc2ccc(Cl)cc2[nH]1
inactive: Potency [1] | Potency [2] | Potency [3] | Potency [4] | outcome [6] | outcome [7] | outcome [8] | caspase-3 activation [9] -0.773% | outcome [10] | caspase-3 activation [11] 0.101% | caspase-3 activation [12] -1.32% | outcome [13] | outcome [14] | Potency [15] | Potency [16] | Potency [18]

Cc1ccc(C(=O)O)cc1
inactive: Potency [2] | Potency [4] | caspase-3 activation [5] 1.89% | outcome [6] | outcome [7] | outcome [17] | outcome [8] | caspase-3 activation [9] -0.126% | outcome [10] | caspase-3 activation [11] 1.11% | caspase-3 activation [12] 0.649% | outcome [13] | outcome [14] | Potency [15] | Potency [16] | Potency [18]

CC(=O)CC(C)C
inactive: Potency [1] | Potency [2] | Potency [3] | Potency [4] | caspase-3 activation [5] -2.68% | outcome [6] | outcome [7] | outcome [17] | outcome [8] | caspase-3 activation [9] 0.196% | outcome [10] | caspase-3 activation [11] 1.31% | caspase-3 activation [12] -0.532% | outcome [13] | outcome [14] | Potency [15] | Potency [16] | Potency [18]

COc1ccc(N=[N+]([O-])c2ccc(OC)cc2)cc1
inactive: Potency [1] | Potency [2] | Potency [3] | Potency [4] | caspase-3 activation [5] -8.89% | outcome [6] | outcome [7] | outcome [17] | outcome [8] | caspase-3 activation [9] -3.45% | outcome [10] | caspase-3 activation [11] -3.45% | caspase-3 activation [12] -8.4% | outcome [13] | Potency [15] | Potency [16] | Potency [18]

O=C(O)CNC(=O)c1ccc([N+](=O)[O-])cc1
inactive: Potency [1] | Potency [2] | Potency [3] | Potency [4] | caspase-3 activation [5] 1.61% | outcome [6] | outcome [7] | outcome [17] | outcome [8] | caspase-3 activation [9] -0.679% | outcome [10] | caspase-3 activation [11] 0.8% | caspase-3 activation [12] -2.43% | outcome [13] | outcome [14] | Potency [15] | Potency [16] | Potency [18]

COc1cccc(N)c1
inactive: Potency [1] | Potency [2] | Potency [3] | Potency [4] | caspase-3 activation [5] 2.35% | outcome [6] | outcome [7] | outcome [17] | outcome [8] | caspase-3 activation [9] 2% | outcome [10] | caspase-3 activation [11] 4.32% | caspase-3 activation [12] 7.74% | outcome [13] | outcome [14] | Potency [15] | outcome [19] | Potency [18]

CC=C(Cl)Cl
inactive: Potency [1] | Potency [2] | Potency [3] | Potency [4] | caspase-3 activation [5] -0.538% | outcome [7] | outcome [17] | outcome [8] | caspase-3 activation [9] -0.275% | outcome [10] | caspase-3 activation [11] 0.108% | caspase-3 activation [12] 0.136% | outcome [13] | outcome [14] | Potency [15] | Potency [16]

O=Cc1ccccc1Cl
inactive: Potency [1] | Potency [2] | Potency [3] | Potency [4] | caspase-3 activation [5] 7.22% | outcome [6] | outcome [7] | outcome [17] | caspase-3 activation [9] -0.514% | outcome [10] | caspase-3 activation [11] 2.39% | caspase-3 activation [12] 2.31% | outcome [13] | outcome [14] | Potency [15] | Potency [16]

CCOc1ccccc1N
inactive: Potency [1] | Potency [2] | Potency [3] | Potency [4] | caspase-3 activation [5] 0.926% | outcome [6] | outcome [7] | outcome [17] | outcome [8] | caspase-3 activation [9] 1.9% | caspase-3 activation [11] -0.577% | caspase-3 activation [12] -1.95% | outcome [13] | outcome [14] | Potency [15] | Potency [16] | Potency [18]

O=P(O)(OCc1ccccc1)OCc1ccccc1
inactive: Potency [1] | Potency [2] | Potency [3] | Potency [4] | caspase-3 activation [5] 1.88% | outcome [6] | outcome [7] | outcome [17] | outcome [8] | caspase-3 activation [9] -0.354% | outcome [10] | caspase-3 activation [11] 1.06% | caspase-3 activation [12] -1.18% | outcome [13] | outcome [14] | Potency [15] | Potency [16] | Potency [18]

C=C(C)C(N)=O
inactive: Potency [1] | Potency [2] | Potency [3] | Potency [4] | outcome [6] | outcome [7] | outcome [17] | outcome [8] | caspase-3 activation [9] -0.474% | outcome [10] | caspase-3 activation [11] -0.402% | caspase-3 activation [12] -0.593% | outcome [13] | outcome [14] | Potency [15] | Potency [16] | Potency [18]
